# Measurements taken from PubChem BioAssay AID624047 (National Center for Advancing Translational Sciences (NCATS), 2012).
# Unmarked numbers belong to inactive results. Active and inactive are the calls of the source. Calls come from the whole dose curve; as a rule, active = well fitted inhibition curve with a large enough effect; inactive = flat fitted curve, though single readings scatter.
# Target: Dual specificity protein kinase CLK1 (Homo sapiens) (UniProt P49759)
# Assay: Reaction Biology data for inhibitors of CLK1: Probe SAR
# Conditions: Reaction Biology CLK1 kinase assay, 10 uM ATP; series mostly up to 10 µM; activity change, negative = inhibition: at the top concentration
# Text: Alternative splicing of pre-mRNAs plays a major role in the regulation of eukaryotic gene expression. Alternative splicing is now thought to be one of the primary reasons for the complexity of higher organisms leading to an average of three protein isoforms per gene. Aberrant splicing can lead to a number of diseases and is known to play a role in rare genetic diseases such as progeria syndrome. Hutchinson-Gilford Progeria Syndrome (HGPS) is a pediatric premature aging disease caused by a spontaneous mutation in the lamin A/C (LMNA) gene due to a single point mutation in the lamin A gene effecting 1 in 4 million people. To identify both specific splicing modulators of the lamin A gene as well as general splicing modulators, a cell-based HTS assay was developed using a minigene reporter system (AIDs, 1459 & 1487). […] This AID summarizes the characterization of lead compounds in Clk1. NIH Molecular Libraries Probe Production Centers Network [MLPCN] NIH Chemical Genomics Center [NCGC] MLPCN Grant: MH084827 Assay Submitter (PI): Tom Misteli
# Compound IC50s were determined at Reaction Biology (http://www.reactionbiology.com) with ten concentration points starting at 10 uM in the assay using a 3-fold dilution series. The control compound staurosporine was also tested in the 10-dose IC50 mode with the same 3-fold serial dilution, again starting at 10 uM. All kinase reactions were performed using 10 uM ATP in the assay. 100% activity was taken from kinase reactions with DMSO alone (the vehicle used for compound stock solutions).
# Dual specificity protein kinase CLK1 (Homo sapiens), sequence (P49759 whole entry, looked up): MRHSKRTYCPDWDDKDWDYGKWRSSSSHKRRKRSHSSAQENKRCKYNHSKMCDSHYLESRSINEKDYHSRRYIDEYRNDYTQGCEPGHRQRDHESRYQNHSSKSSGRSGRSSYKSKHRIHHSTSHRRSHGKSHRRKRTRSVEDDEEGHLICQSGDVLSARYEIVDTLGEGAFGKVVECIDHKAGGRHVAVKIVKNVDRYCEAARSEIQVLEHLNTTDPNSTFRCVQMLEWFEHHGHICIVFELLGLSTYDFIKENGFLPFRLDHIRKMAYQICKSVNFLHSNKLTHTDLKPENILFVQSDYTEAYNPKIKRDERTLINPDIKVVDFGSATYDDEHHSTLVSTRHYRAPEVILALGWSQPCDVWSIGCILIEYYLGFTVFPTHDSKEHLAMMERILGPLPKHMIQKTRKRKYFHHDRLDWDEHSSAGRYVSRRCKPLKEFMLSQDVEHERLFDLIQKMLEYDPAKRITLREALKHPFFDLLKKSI
Compound,Potency,"activity change, negative = inhibition"
COc1ccc(-c2ccnc(NCc3ccc(Cl)c(Cl)c3)n2)cc1,76.5 nM (active),–
c1cncc(CNc2ncncc2-c2ccc3c(c2)OCO3)c1,4800 nM (active),–
O=[N+]([O-])c1cc(Nc2nccc(-c3ccc4c(c3)OCO4)n2)cc(C(F)(F)F)c1,32.3 nM (active),–
Clc1ccc(CNc2ncncc2-c2ccc3c(c2)OCO3)cc1,2370 nM (active),–
c1cncc(CNc2ccnc(-c3ccc4cn[nH]c4c3)n2)c1,1600 nM (active),–
COc1ccc(-c2ccnc(NCc3ccc(Cl)c(Cl)c3)n2)cc1OC,–,-39.5%
c1nc(NCC2CCCO2)c2cc(-c3ccc4c(c3)OCO4)ccc2n1 (stereo not drawn),52.8 nM (active),–
Clc1ccc(CNc2nccc(-c3ccc4c(c3)OCCO4)n2)cc1Cl,15.8 nM (active),–
Cc1nc(CN(C)c2ncnc3ccc(-c4ccc5c(c4)OCO5)cc23)cs1,9.3 nM (active),–
Clc1cc(Cl)cc(CNc2nccc(-c3ccc4c(c3)OCO4)n2)c1,1.9 nM (active),–
COc1ccc(-c2ccnc(NCc3ccc(Cl)cc3)n2)cc1,277 nM (active),–
Cc1c(-c2ccnc(NCc3ccc(Cl)cc3)n2)sc(=O)n1C,74.8 nM (active),–
Cc1nc(CN(C)c2ncnc3ccc(-c4ccc5[nH]ncc5c4)cc23)cs1,47.5 nM (active),–
Brc1cc(Br)cc(CNc2nccc(-c3ccc4c(c3)OCO4)n2)c1,13 nM (active),–
Cc1nc(CNc2ncnc3ccc(-c4ccc5c(c4)OCO5)cc23)cs1,30.4 nM (active),–
FC(F)(F)c1cc(Br)cc(Nc2nccc(-c3ccc4c(c3)OCO4)n2)c1,102 nM (active),–
COc1cccc(-c2ccnc(NCc3ccc(Cl)c(Cl)c3)n2)c1,5460 nM (active),–

Compound,Potency,"activity change, negative = inhibition"
c1cncc(CNc2nccc(-c3ccc4c(c3)OCO4)n2)c1,11.3 nM (active),–
Brc1ccc(CNc2nccc(-c3ccc4c(c3)OCO4)n2)cc1Br,24.1 nM (active),–
c1cncc(CNc2nccc(-c3ccc4[nH]ncc4c3)n2)c1,72.8 nM (active),–
Clc1cc(Cl)cc(CNc2ncncc2-c2ccc3c(c2)OCO3)c1,68.4 nM (active),–
c1cncc(CNc2ccnc(-c3ccc4[nH]ncc4c3)n2)c1,964 nM (active),–
Clc1ccc(CNc2nccc(-c3ccc4[nH]ncc4c3)n2)cc1Cl,41.5 nM (active),–
Cc1c(-c2ccnc(NCc3cccnc3)n2)sc(=O)n1C,44.9 nM (active),–
COc1cccc(-c2ccnc(NCc3ccc(Cl)cc3)n2)c1,–,-49.7%
Clc1ccc(CNc2ncncc2-c2ccc3c(c2)OCO3)cc1Cl,626 nM (active),–
FC(F)(F)c1cccc(Nc2nccc(-c3ccc4c(c3)OCO4)n2)c1,33.6 nM (active),–
Clc1ccc(CNc2ccnc(-c3ccc4c(c3)OCO4)n2)cc1Cl,–,-25.3%
Clc1ccc(CNc2ccnc(-c3ccc4[nH]ncc4c3)n2)cc1Cl,1780 nM (active),–
Clc1ccc(Nc2nccc(-c3ccc4c(c3)OCO4)n2)cc1,1260 nM (active),–
Clc1ccc(CNc2nccc(-c3ccc4cn[nH]c4c3)n2)cc1Cl,183 nM (active),–
c1cc(-c2ccc3c(c2)OCO3)nc(Nc2ccc3c(c2)OCO3)n1,180 nM (active),–
Clc1ccc(CNc2nccc(-c3ccc4c(c3)OCO4)n2)cc1Cl,8.3 nM (active),–
